The list is not random: actives were taken first. Their share in the collection is about 1.3%.
PREPL inh: PREPL enzyme inhibitors, primary screen, biochemical, fluorescence polarization | Prolyl endopeptidase-like (Homo sapiens), Q4J6C6 | recombinant PREPL, fluorescence polarization activity-based probe | inhibition, % at 5.96 µM | 320,000 tested, 0.68% active | AID 2751, 2010; in the data active = inhibition above about 43%;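 note: 0% = enzyme with DMSO and 100% = wells lacking enzyme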
Target sequence (Q4J6C6 whole entry, looked up): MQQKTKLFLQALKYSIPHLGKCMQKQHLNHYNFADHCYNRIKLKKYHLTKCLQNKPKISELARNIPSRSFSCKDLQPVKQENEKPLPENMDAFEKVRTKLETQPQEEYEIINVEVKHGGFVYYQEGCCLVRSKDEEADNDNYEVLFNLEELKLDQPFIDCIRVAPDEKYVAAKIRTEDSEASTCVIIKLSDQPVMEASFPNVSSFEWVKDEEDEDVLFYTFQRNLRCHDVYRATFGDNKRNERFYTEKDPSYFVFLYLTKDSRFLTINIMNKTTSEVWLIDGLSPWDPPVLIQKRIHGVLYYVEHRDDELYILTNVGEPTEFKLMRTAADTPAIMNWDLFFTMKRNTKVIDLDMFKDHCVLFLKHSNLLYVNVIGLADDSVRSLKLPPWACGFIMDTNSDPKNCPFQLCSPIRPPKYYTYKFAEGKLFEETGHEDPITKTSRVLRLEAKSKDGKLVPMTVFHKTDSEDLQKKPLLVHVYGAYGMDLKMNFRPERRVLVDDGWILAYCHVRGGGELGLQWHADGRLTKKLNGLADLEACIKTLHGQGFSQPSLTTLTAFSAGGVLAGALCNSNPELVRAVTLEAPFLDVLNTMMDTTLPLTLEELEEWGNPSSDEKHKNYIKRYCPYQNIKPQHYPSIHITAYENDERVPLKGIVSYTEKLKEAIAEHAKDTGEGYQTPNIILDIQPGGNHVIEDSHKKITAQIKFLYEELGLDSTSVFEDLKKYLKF
Fam108B counter: mouse Fam108B serine hydrolase inhibitors, primary screen, counter-screen for RBBP9 inhibitor project, biochemical, fluorescence polarization | inhibition, % at 9.51 µM | AID 1947, 2009 | 300,000 tested, 0.33% active | recombinant Fam108B, FP-Rh probe fluorescence polarization;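 active = inhibition above the screen mean inhibition plus 3 SD, computed separately per campaign, cut at about 18% in these data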;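 note: inhibitors lower polarization as less probe binds the enzyme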
PME-1 primary: PME-1 inhibitors via competitive probe labeling, primary screen, biochemical, fluorescence polarization, FP-Rh probe, HTS. recombinant PME-1. inhibition, % at 5.9 µM. 320,000 tested, 0.53% active. AID 2130, 2009;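 active = inhibition above the campaign mean of all compounds plus 3 SD, cut at about 26% in these data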;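 note: competitive labeling of PME-1 active site by serine hydrolase directed probe; 0% = PME-1 with DMSO and 100% = wells lacking PME-1 enzyme; inhibitors block probe labeling so polarization falls and inhibition rises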
LYPLA1 inh: LYPLA1 inhibitors, primary screen, counter-screen for PME1 inhibitor project, biochemical, fluorescence polarization, FP-Rh probe ABPP | Acyl-protein thioesterase 1 (Homo sapiens), O75608 | recombinant LYPLA1 | inhibition, % at 5.9 µM | 320,000 tested, 0.16% active | AID 2174, 2009;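 active = inhibition above the mean of all tested compounds plus 3 SD, set per campaign, cut at about 14% in these data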;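 note: inhibitors block serine hydrolase probe labeling of LYPLA1 so polarization falls; 0% = enzyme with DMSO and 100% = wells lacking LYPLA1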
LYPLA2 inh: LYPLA2 inhibitors, primary screen, counter-screen for PME1 inhibitor project, biochemical, fluorescence polarization, FP-Rh probe ABPP; recombinant LYPLA2; inhibition, % at 5.9 µM; 320,000 tested, 0.38% active; AID 2177, 2009;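 active = inhibition above the screen-wide mean plus 3 SD, limit set per campaign, cut at about 26% in these data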;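 note: 0% = LYPLA2 with DMSO and 100% = wells lacking LYPLA2 enzyme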
LYPLA1 conf: LYPLA1 inhibitors, retest, confirmation, counter-screen for PME1 inhibitor project, biochemical, fluorescence polarization, FP-Rh probe ABPP | shares compounds with LYPLA1 inh | AID 2233, 2010 | inhibition, % at 5.9 µM | recombinant LYPLA1 | 480 tested, 69% active;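 active = mean inhibition across replicates above the hit cutoff set in the primary screen, cut at about 15% in these data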;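 note: loss of FP-Rh probe labeling of LYPLA1 seen as lower polarization; 0% = LYPLA1 with DMSO and 100% = wells lacking LYPLA1 enzyme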
The depositor's hits bear a star; / = no result shown; ! = repeats disagree.

SMILES | PREPL inh | Fam108B counter | PME-1 primary | LYPLA1 inh | LYPLA2 inh | LYPLA1 conf
CCOCCCNC(=O)c1c[nH]c2ccc(OCC)cc2c1=O | 9 | 0 | 7 | -1 | 0 | /
CCN(CC)S(=O)(=O)c1ccc(C(=O)Nc2ccc3c(c2)OCO3)cc1 | -2 | 5 | 5 | -2 | 2 | /
COC/C=C/C1=CC2=CC(=O)C(C)(OC(=O)c3cnc4ccccc4n3)C(=O)C2=CO1 (configuration not stated) | 8 | 15 | 15 | 22* | 9 | -2
CN(C)c1ccc(-c2sc(Nc3ccccc3)n[n+]2-c2ccc(F)cc2)cc1 | 10 | 2 | -2 | -2 | -3 | /
CC(C)n1nc(C(=O)NNC(=O)c2ccc(OC(F)F)cc2)c2ccccc2c1=O | -1 | / | 4 | -1 | 1 | /
CCOC(=O)c1c(Nc2ccccc2)sc(/C=C2\C=Nc3ccccc32)c1O | 33 | 5 | 9 | 0 | 3 | /
COC(=O)C1CCN(c2c([N+](=O)[O-])cc(C(F)(F)F)cc2[N+](=O)[O-])CC1 | -6 | 2 | 6 | 32* | 12 | 33*
Cc1ccc(S(=O)(=O)NCc2ccccc2)cc1C(=O)N(C)Cc1ccc(F)cc1 | 4 | 0 | 8 | 1 | -2 | /
CN(Cc1nccs1)C(=O)C1CCC(=O)N(CCc2ccc(Cl)cc2)C1 (configuration not stated) | 23 | 3 | -4 | -1 | 7 | /
O=C(O)c1cccc(-n2c(/C=C/c3cccc([N+](=O)[O-])c3)nc3ccccc3c2=O)c1 | 1 | 2 | 0 | -2 | -2 | /
COc1ccc(-c2nnc(SCC(=O)N3CCCC3=O)n2N)cc1OC | 21 | / | / | / | / | /
CCC(=Nc1ccc(N)cc1)C1=C(O)C(C(=O)OC)C(C)(C)CC1=O (configuration not stated) | 34 | 14 | 26* | 21* | 19 | 0
CC(NC(=O)c1ccco1)C(=O)N1CCN(c2cccc(C(F)(F)F)c2)CC1 (configuration not stated) | 16 | / | 11 | 34* | 17 | 45*
CC[C@@H](C)[C@@H](C(=O)N1CCN(C(=O)OC(C)(C)C)CC1)n1cc(CCCCNC(=O)OC(C)(C)C)nn1 | 4 | -1 | 3 | -1 | 4 | /
COc1ccc(Cc2nnc(SCC(=O)N3CCN(c4ccccc4)CC3)o2)cc1 | -3 | 4 | 0 | 24* | -2 | 30*
C=CCOc1ccc(Br)cc1CNC(C)(C)C | 33 | -4 | -4 | 18* | -2 | 1
Cc1ccc(C2CC(=O)Oc3cc(O)ccc32)cc1 (configuration not stated) | 15 | 15 | 23 | 22* | 23 | 18*
O=C(CN1CCN(C(=O)c2ccco2)CC1)Nc1cc(C(F)(F)F)ccc1Cl | 4 | -3 | 0 | 91* | 11 | 92*
COc1ccc(OC)c2c1C(=O)c1ccccc1C2=O | 14 | 16 | 28* | 22* | 22 | 4
O=C(CCCCCN1C(=O)c2ccccc2C1=O)Oc1ccc2c3c(c(=O)oc2c1)CCC3 | 15 | 0 | 6 | 32* | 20 | 51*
Cc1ccc(CNS(=O)(=O)c2ccc(-n3cnnn3)c(C)c2)cc1 | -8 | 0 | 3 | 0 | -2 | /
CSC(=NC#N)N1CCN(c2ccc([N+](=O)[O-])cc2)CC1 | 9 | 3 | 1 | 19* | 14 | 24*
O=C(O)c1ccc(Nc2cc(Cl)c3nonc3c2[N+](=O)[O-])cc1 | 13 | 6 | 4 | 1 | 4 | /
Cc1nn(-c2ccccc2)c(N2CCCC2)c1/C=N/Nc1ccc(S(N)(=O)=O)cc1[N+](=O)[O-] | 27 | 11 | 16 | 20* | 10 | 42*
Cc1n[nH]c(C)c1N1C(=O)c2cccc3c(N4CCCCCC4)ccc(c23)C1=O | 23 | 8 | 17 | 20* | 22 | 19*
SMILES | PREPL inh | Fam108B counter | PME-1 primary | LYPLA1 inh | LYPLA2 inh | LYPLA1 conf
O=C(CCS(=O)(=O)c1ccc(F)cc1)Nc1ccc(N2CCN(Cc3ccccc3)CC2)cc1 | 20 | / | -2 | -2 | -1 | /
Cc1nn(-c2ccccc2)c(Cl)c1/C=N/NC(=O)c1cccc(S(=O)(=O)N2CCCC2)c1 | 12 | -6 | 2 | -5 | 4 | /
CC1CCCC(NC(=O)c2cccc(S(=O)(=O)N3CCCCC3)c2)C1C (configuration not stated) | -4 | 1 | 7 | -5 | -8 | /
COc1ccccc1-c1csc(-n2ncc(C#N)c2N)n1 | -3 | -11 | -10 | 22* | 24 | 40*
Cc1cnc(C(=O)OC(C(=O)Nc2cc(C(F)(F)F)ccc2Cl)c2ccccc2)cn1 (configuration not stated) | -2 | 2 | 4 | 32* | -9 | 0
Cc1ccsc1C1Nc2ccc3ncccc3c2C2=C1C(=O)CCC2 (configuration not stated) | 23 | -1 | 16 | 28* | 1 | 31*
COc1ccc(N)c2c1C(=O)c1ccccc1C2=O | 20 | 12 | 18 | 20* | 15 | 14*
CCc1ccc(NC(=O)C(=O)c2ccccc2NC(C)=O)cc1 | 1 | / | 0 | 0 | -1 | /
CCOC(=O)c1nn(-c2ccccc2)c(-c2ccccc2)c1C(=O)c1ccccc1 | 12 | -5 | -2 | 18* | 8 | 2
COCCN(Cc1nc2ccccc2c(=O)[nH]1)C(=O)COc1cccc(C(C)=O)c1 | -6 | / | 7 | -1 | -3 | /
COc1cc(/C=N/Nc2nc3ccccc3s2)ccc1OC(=O)c1ccccc1F | 33 | 3 | 18 | -12 | 5 | /
CSC(=NC#N)N1CCN(C(c2ccccc2)c2ccccc2)CC1 | 8 | 0 | -3 | 20* | 21 | 24*
O=C(COC(=O)C1CC2C=CC1C2)Nc1cccc(S(=O)(=O)N2CCCCC2)c1 (configuration not stated) | -9 | 3 | -3 | 16* | 8 | 28*
CC(C)N(C(=O)COC(=O)c1ccc(Cl)s1)c1ccccc1 | 14 | / | 0 | -12 | -15 | /
Cc1cc(SCC(=O)Nc2cccc(S(=O)(=O)NC3=NCCCCC3)c2)nc2ccccc12 | 1 | -7 | 7 | 19* | 1 | 29*
CCc1ccc(OC(=O)c2cccnc2)cc1 | 8 | 2 | 6 | 0 | -2 | /
